Source: PubChem BioAssay
The list is not random: actives were taken first. Their share in the collection is about 1.8%.
PfHsp40 rescue: restores yeast growth despite PfHsp40 toxicity; S. cerevisiae expressing PfHsp40, growth rescue, ATP luminescence; growth rescue, % at 12.5 µM; 340,000 compounds, 0.68% hits; AID 504582; in the data active means growth rescue above about 28%, passing the limit was not always enough;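 further: yeast W303a lacking pdr1 and pdr3 grown in galactose medium; growth measured after three days at 30 °C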
PrPC surface inh: cell surface PrPC inhibition, primary TR-FRET screen; P04156; TR-FRET read-out; inhibition, % at 13.8 µM; 370,000 compounds, 0.43% hits; in the data active means inhibition above about 24%; further: 0% = median of the test wells and 100% = reference compound wells
MazF activator: increases E. coli MazEF RNase cleavage of RNA. activation, % at 20 µM. 350,000 compounds, 0.32% hits. P0AE70. AID 504720. FAM/BHQ RNA-DNA oligo cleavage fluorescence, 5 h; in the data active means activation above about 50%
PrP UTR inh: suppresses PrP 5' UTR mRNA reporter expression; cell-based PrP 5' UTR mRNA reporter, plate reader; inhibition, % (concentration not given with the values); 340,000 compounds, 0.35% hits; in the data active means inhibition above about 52%; further: 0 = median of the neutral control wells
PriA SSB inh: K. pneumoniae PriA-SSBct interaction inhibition. AlphaScreen SSBct-PriA binding, biotinylated peptide. 430,000 compounds, 0.6% hits. inhibition, % at 33 µM. AID 1272365; in the data active means inhibition mostly above about 37%, no sharp cut-off; inactive means mostly below about 20%;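 further: plate controls were negative control peptide for no effect and reference peptide for full effect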
PrPC confirm: cell surface PrPC inhibition, TR-FRET confirmation | shares compounds with PrPC surface inh | cell surface PrPC level | inhibition, % at 13.8 µM | 1,500 compounds, 65% hits | AID 743200; in the data active means inhibition above about 25%
LD9 tox: LD9 cell cytotoxicity, PrPc inhibitor counter-screen; shares compounds with PrPC surface inh; LD9 cells cytotoxicity, luminescence viability; inhibition, % at 13.8 µM; 1,500 compounds, 29% hits; AID 743201; in the data active means inhibition above about 9.5%
* = called active by the depositor; / = no result shown; ! = not confirmed by another sample.

SMILES	PfHsp40 rescue	PrPC surface inh	MazF activator	PrP UTR inh	PriA SSB inh	PrPC confirm	LD9 tox
COc1ccc(OCC(=O)Nc2c3c(nn2C(C)(C)C)CSC3)cc1	1.1	4.2	1.2	-6.8	3.5	/	/
CC1CC(C)(C)CC2(C1)NC(=O)N(CC(=O)NCCc1ccc3c(c1)OCCO3)C2=O (centres undefined)	-0.6	-1.9	5.7	-26.6	-16.0	/	/
O=S(=O)(Nc1ccc(Cc2ccncc2)cc1)c1ccc(Cl)c(Cl)c1	3.6	31.0*	-1.0	-2.4	-5.9	32.1*	15.6*
CC(C)NC(=S)n1cc(C(=O)c2cc(Cl)cc(Cl)c2O)cn1	-0.6	40.8*	5.5	-10.6	-4.8	9.7	-2.7
NC(c1csc(Nc2ncccn2)n1)c1ccccc1Cl (centres undefined)	/	32.7*	/	/	/	18.8	-7.9
O=C(NCc1cccc(Cl)c1)C1Cc2c(-c3ccc(Cl)cc3)ccnc2O1 (centres undefined)	/	1.0	/	/	/	/	/
Cc1nn(Cc2ccc(Cl)c(Cl)c2)c(C)c1NC(=O)c1cc(-c2ccco2)on1	12.8	38.1*	-1.1	-16.9	-3.6	30.8*	0.8
CCOC(=O)Nc1ccc(S(=O)(=O)Nc2onc(C)c2C)cc1	/	0.7	6.6	/	0.1	/	/
Cc1ccc(NC(=O)COC(=O)C2(C)CC2(Cl)Cl)cc1S(=O)(=O)N1CCOCC1 (centres undefined)	0.6	5.2	2.0	-10.1	-2.9	/	/
CN(Cc1ccccc1)C(=O)CN1CCCC1=O	-0.8	-6.0	2.0	5.9	5.0	/	/
Cc1nn(Cc2ccc(Cl)cc2)c(C)c1NC(=O)c1cc(-c2ccco2)on1	0.1	32.4*	-16.2	1.5	-7.0	31.2*	4.1
CCCCC(=O)OCC(=O)Nc1ccc(C)c(F)c1	-1.0	6.4	-19.2	-8.2	-21.3	/	/
O=C1CCC2(CCC(c3ccccc3)CC2)N1CC[C@@H](O)c1ccccc1 (some centres undefined)	/	-4.8	/	/	/	/	/
O=C1NCCN1C(=O)NC1CCC(Oc2ncc(F)cn2)CC1 (centres undefined)	/	/	/	/	-20.0	/	/
COc1cc(OC)cc(C(=O)NCc2ccc3c(c2)cc(C)n3C)c1	1.2	56.3*	1.5	-6.1	24.7	0.6	-3.7
Cc1cc2cc(CNC(=O)c3ccc4c(c3)OCO4)ccc2n1C	1.4	53.0*	13.0	-0.5	39.0*!	10.2	-1.5
CC(=O)c1sc(NC(=O)CN2C(=O)NC3(CCCC3)C2=O)nc1-c1ccccc1	0.2	-2.6	7.7	-14.0	-5.7	/	/
COc1ccc(Br)cc1C(C[N+](=O)[O-])c1c(N)n(C)c(=O)n(C)c1=O (centres undefined)	2.1	68.0*	-12.6	-5.5	-7.0	37.7*	33.4*
C=C1C(=O)OC2CC1C(OC(C)=O)CC(C)=CCCC(C)=CCCC2(C)O (centres undefined)	/	28.7*	/	/	/	33.0*	42.9*
O=C(Nc1ccncc1)c1cccc(S(=O)(=O)N2CCc3ccccc32)c1	-0.1	24.5*	2.7	-3.4	3.1	25.5*	12.6*
O=c1c(Br)c(Br)cnn1-c1ccccc1	1.6	32.7*	-2.2	-7.1	-0.4	80.2*	97.7*
O=C(C1=C(O)C(=O)N(CCN2CCOCC2)C1c1cccc(F)c1)c1cc2ccccc2o1 (centres undefined)	1.5	42.3*	11.5	-14.6	0.0	70.0*	-4.3
CCCCn1c(=O)[nH]c(=O)c2c1nc(Cn1ncc(Cl)c(Cl)c1=O)n2CCC	0.3	44.5*	-10.0	-29.3	-5.5	43.4*	70.9*
COc1ccc(C(=O)Nc2ccccn2)cc1S(=O)(=O)N1CCOCC1	-0.5	-1.1	4.5	-17.2	10.4	/	/
O=C(Nc1ncnc2c1CCC2)C1COc2ccccc2O1 (centres undefined)	/	/	/	/	0.0	/	/
SMILES	PfHsp40 rescue	PrPC surface inh	MazF activator	PrP UTR inh	PriA SSB inh	PrPC confirm	LD9 tox
Cc1onc(-c2ccccc2Cl)c1C(=O)NCc1ccc2c(c1)cc(C)n2C	2.9	65.5*	2.8	-12.6	21.5	9.5	-3.3
CCOc1ccc(CC(=O)NCc2ccc3c(c2)cc(C)n3C)cc1	1.6	55.0*	10.4	-21.3	5.8	-1.7	-9.1
Cc1ccc(F)cc1NC(=O)CSc1nccn2nc(-c3ccc(Cl)cc3)cc12	/	/	/	/	-5.0	/	/
Cc1ccc(-c2cc(C(=O)N(C)Cc3cnn(C)c3C)c3cc(Br)ccc3n2)cc1	2.3	75.2*	-5.8	-5.2	11.5	90.4*	4.0
Cc1ccc2c(Cl)cc(Cl)c(O)c2n1	-0.7	-0.5	-1.7	13.2	1.3	/	/
Cc1ccc(S(=O)(=O)NCc2ccc3c(c2)cc(C)n3C)cc1	-0.5	37.4*	-1.4	-46.7	26.4	5.7	-3.8
NC(Cc1ccc(F)cc1)c1csc(Nc2ncccn2)n1 (centres undefined)	/	59.4*	/	/	/	55.5*	22.8*
COc1cccc(OC2(C)CCN(Cc3cccn3-c3nccs3)C2)c1 (centres undefined)	/	-1.5	/	/	/	/	/
CC(C)n1c(=O)[nH][nH]c1=S	/	-8.8	9.0	/	-3.4	/	/
Cc1cc(/C=C2\SC(=S)N(C)C2=O)c(C)n1-c1ccccc1O	0.8	-2.6	-47.1	12.5	-9.3	/	/
CCOc1ccc(C(=O)Nc2ccc3[nH]ncc3c2)cc1	-0.1	32.6*	8.1	-47.6	-9.5	6.7	0.7
Cc1ccc(C(=O)Nc2ncc(C)s2)s1	0.6	15.7	14.7	-31.5	-2.1	/	/
OCCC#Cc1ccc(CN2CCN(Cc3ccccc3)C(CCO)C2)cc1 (centres undefined)	0.0	2.0	-4.7	-25.5	5.2	/	/
Cc1cccc(NC(=O)Cn2cc(C(=O)C3CC3)c3ccccc32)c1C	-0.6	31.3*	-2.8	10.5	-8.8	23.3	22.0*
COc1ccc(C(O)P(=O)(Oc2ccccc2)Oc2ccccc2)cc1 (centres undefined)	-0.7	2.5	-4.9	3.6	-6.8	/	/
CSc1nsc(SCC(=O)Nc2cccc(NC(C)=O)c2)n1	-0.8	-5.2	11.7	-15.5	-9.8	/	/
COc1ccc(CCN2CC(C(=O)Nc3cccc(C(C)=O)c3)CC2=O)cc1OC (centres undefined)	-0.7	10.2	5.4	-4.5	-8.0	/	/
COCCNC(=O)C1CC(=O)N(c2ccc(F)c(Cl)c2)C1 (centres undefined)	0.1	-4.8	7.0	-17.7	-0.1	/	/
COCc1[nH]nc2c1C(c1c(F)cccc1Cl)C(C#N)=C(N)O2 (centres undefined)	-0.6	5.2	-6.9	-8.3	4.0	/	/
COc1ccc(NC(=S)N(CCC(C)C)C2CCN(C(C)C)CC2)cc1	0.2	-2.2	8.4	-17.7	15.1	/	/
Cc1ccc([C@H]2C[C@H](n3cc(-c4ccc(F)cc4)nn3)[C@@H](O)CN2C(=O)c2cccs2)cc1	/	-4.8	4.4	/	/	/	/
CCOC(=O)N1CCN(C(=O)Cn2nc(C)c3sc4ccccc4c3c2=O)CC1	0.4	14.3	0.8	-22.1	-30.9	/	/
Cc1ccccc1CN1C(=O)CN(S(C)(=O)=O)CC1(C)C(=O)NCc1ccccc1 (centres undefined)	/	25.2*	/	/	/	0.2	-4.7
CN1C(=O)C2(OCC(C)([N+](=O)[O-])CO2)c2ccccc21 (centres undefined)	-1.3	11.5	-0.5	-4.1	2.7	/	/
Cc1nc2c(Br)cc(Br)cc2cc1O	0.7	102.9*	-9.5	7.8	-8.0	107.5*	-7.5
O=C1C=CC(O)(c2cc(=O)c3c(O)cc(O)cc3o2)C=C1	-1.8	82.2*	6.8	-65.2	-12.4	76.8*	59.2*
